Results on ten compounds are retold here after PubChem BioAssay (NCATS).

The target in assay [1] is Catechol O-methyltransferase (Homo sapiens) (UniProt P21964). Kind of assay: Confirmatory Screen for Target Class Profiling of Small Molecule Inhibitors of Methyltransferases (AID 1745852). To be noted: MTase-Glo luminescence, SAH detection, recombinant enzyme; measured here: COMT max response; stronger effect = lower value.
Assay [2] deals with Guanidinoacetate N-methyltransferase (Homo sapiens) (UniProt Q14353). The description is as above. To be noted: MTase-Glo luminescence, SAH detection, recombinant enzyme; activity change, negative = inhibition: at 85.7 µM (top of the series) unless noted.
Assay [3] deals with Nicotinamide N-methyltransferase (Homo sapiens) (UniProt P40261). The description is as above. Conditions: MTase-Glo luminescence, SAH detection, recombinant enzyme; measured here: NNMT max response; stronger effect = lower value.
Chain of Nicotinamide N-methyltransferase (Homo sapiens) (P40261 whole entry, looked up): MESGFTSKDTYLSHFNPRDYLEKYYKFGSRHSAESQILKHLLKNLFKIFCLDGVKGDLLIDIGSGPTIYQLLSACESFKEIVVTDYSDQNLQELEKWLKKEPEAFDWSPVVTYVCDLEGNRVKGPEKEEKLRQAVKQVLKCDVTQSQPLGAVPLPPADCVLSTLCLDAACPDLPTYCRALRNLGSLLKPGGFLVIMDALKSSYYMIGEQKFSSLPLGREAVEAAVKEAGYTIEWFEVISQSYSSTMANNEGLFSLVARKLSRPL
The target of assay [4] is Phenylethanolamine N-methyltransferase (Homo sapiens) (UniProt P11086). Described as above. Conditions: MTase-Glo luminescence, SAH detection, recombinant enzyme; measured here: PNMT max response; stronger effect = lower value.
Chain of Phenylethanolamine N-methyltransferase (Homo sapiens) (P11086 whole entry, looked up): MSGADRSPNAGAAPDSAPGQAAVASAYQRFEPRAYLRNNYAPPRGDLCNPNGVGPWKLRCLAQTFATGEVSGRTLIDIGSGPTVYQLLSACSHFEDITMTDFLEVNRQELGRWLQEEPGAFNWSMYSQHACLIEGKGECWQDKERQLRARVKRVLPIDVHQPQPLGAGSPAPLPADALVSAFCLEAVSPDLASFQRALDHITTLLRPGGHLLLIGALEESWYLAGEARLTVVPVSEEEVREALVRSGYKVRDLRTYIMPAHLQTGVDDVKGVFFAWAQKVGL
The nature of assay [5]: NCATS anti-infectives library activity on HEK293 viability as a counter-qHTS vs the C. elegans viability qHTS (AID 1745854).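 Further: HEK293 cells exposed to compounds for 24 hr before the viability read.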 Further: potency means the concentration at half of the fitted maximal effect. The procedure, abridged: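 Compound titrations (final up to 41.7 uM) were incubated with HEK293 cells for 24 hr at 37C under 5% CO2. Viable cells were quantified with CellTiter-Glo after 10 min at ambient temperature.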
Assay [6] is described as follows: NCATS anti-infectives library activity on the primary C. elegans qHTS viability assay (AID 1745855; calls by dose curve). The procedure, abridged:
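Titration-based screen in worms: eggs hatched overnight in M9, L1 larvae fed TOP10 capsules in S medium with compound, incubated 21 °C for 7 days; fluorescent objects gated by size and intensity at days 0, 3 and 7.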
For orientation: qHTS replaces the single test concentration by a dilution series.

Assay [7] concerns the target Rap guanine nucleotide exchange factor 4 (Homo sapiens) (UniProt Q8WZA2). Kind of assay: Confirmatory qHTS for agonist of cAMP-regulated guanine nucleotide exchange factor 4 (EPAC2) (AID 1645884).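 Further: nucleotide exchange releases bodipy-GDP from Rap1 and this lowers its fluorescence; on the % scale 0 is the no-effect control and ±100 the full control effect; nearly all actives have a fitted effect of over 65% in size.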
For assay [8] the target is unchanged. The assay is described as follows: Confirmatory qHTS for antagonist of cAMP-regulated guanine nucleotide exchange factor 4 (EPAC2) (AID 1645885). Further: on the % scale 0 is the no-effect control and ±100 the full control effect; nearly all actives have a fitted effect of over 25% in size.
Assay [9] addresses Rap guanine nucleotide exchange factor 3 (Homo sapiens) (UniProt O95398). Kind of assay: Counterscreen qHTS for antagonist of cAMP-regulated guanine nucleotide exchange factor 3 (EPAC1) (AID 1645888).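 Further: fluorescence loss as bound BODIPY-GDP is released from Rap1B; % of control where 0% means no effect.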 The procedure, abridged: (§1)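 Rap1B–BODIPY-GDP (250 nM) with 50 uM GDP; compounds pin-transferred to 9.74 nM–152 uM final (activator) or from 7.32 nM upwards (inhibitor). Fluorescence Ex/Em 480/540 nm read at 5 and 30 min, then after adding cAMP or buffer, at room temperature.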
A general note: A counterscreen serves to expose hits that act by an unwanted route or on another target.

Assay [10] has the same target. The assay is described as follows: Counterscreen qHTS for agonist of cAMP-regulated guanine nucleotide exchange factor 3 (EPAC1) (AID 1645889). Further: % of control where 0% means no effect; nearly all actives have a fitted effect of over 40% in size. An outline of the steps:
as §1

The target of assay [11] is DNA repair nuclease/redox regulator APEX1 (Homo sapiens) (UniProt P27695). The assay is described as follows: qHTS Validation Assay for Inhibitors of the Human Apurinic/apyrimidinic Endonuclease 1 (APE1) (AID 1705;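 further: TAMRA fluorescence gain over two minutes as APE1 cuts a quenched THF abasic duplex; on the % scale 0 is the no-effect control and ±100 the full control effect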). The procedure, abridged:
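Activity read as rising fluorescence (598 nm emission, 525 nm excitation) from incision of a TAMRA/BHQ-2 duplex carrying a THF abasic site (50 nM). Compound and enzyme sat 15 min at RT before substrate start; signal change between first and third 60-s reads.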

A short description of assay [12]: Counterscreen for APE1 Inhibitors: Fluorescent Dye Displacement Validation Assay (AID 1707).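 Further: plate controls were ThO with dsDNA and no compound for no effect and ThO without dsDNA for full effect.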 An outline of the steps:
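Reaction mixture of 250 nM Thiazole Orange and 50 nM double-stranded abasic-site DNA was dispensed, compounds were pin-transferred, and fluorescence was read at endpoint (480 nm ex, 540 nm em). Reduced fluorescence indicated dye displacement by DNA binding.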

Assay [13] addresses Endonuclease 4 (Escherichia coli (strain K12)) (UniProt P0A6C1). Kind of assay: Counterscreen for APE1 Inhibitors: qHTS Validation Assay for Inhibitors of Endonuclease IV (AID 1708). Further: on the % scale 0 is the no-effect control and ±100 the full control effect. An outline of the steps: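 Read-out: fluorescence rise (ex 525/em 598 nm) from incision of a TAMRA/BHQ-2 double-stranded THF abasic-site substrate (50 nM), measured kinetically; third-minus-first read difference gave reaction progress. Enzyme 2 nM.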

Assay [14] can be described thus: qHTS for differential inhibitors of proliferation of Plasmodium falciparum line 7G8 (AID 1815).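 Further: potency means the concentration at half of the fitted maximal effect; parasite growth measured after three days of incubation.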
The nature of assay [15]: qHTS for differential inhibitors of proliferation of Plasmodium falciparum line GB4 (AID 1816).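 Further: potency means the concentration at half of the fitted maximal effect; parasite growth measured after 72 h incubation.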 Conditions: Potency: Plasmodium falciparum GB4 proliferation inhibition.
The nature of assay [16]: qHTS for differential inhibitors of proliferation of Plasmodium falciparum line D10 (AID 1877).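 Further: potency means the concentration at half of the fitted maximal effect; parasites grown with compound for 72 h before DNA staining.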
Assay [17] can be described thus: qHTS for differential inhibitors of proliferation of Plasmodium falciparum line Dd2 (AID 1882). Further: nearly all actives have a fitted effect of over 65% in size. Further: potency means the concentration at half of the fitted maximal effect.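 On activity change, negative = inhibition: compound exposure of 72 h on infected erythrocytes; plate controls were DMSO vehicle for no effect and 0.29 µM artemisinin for full effect.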 To be noted: Potency: Plasmodium falciparum Dd2 proliferation inhibition. The procedure, abridged: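 RBC culture, 0.3% parasitemia / 2.5% Hct final; cpd added by pin tool in DMSO; 72 h, 37 C, 5% CO2; lysis buffer + SYBR Green I, o/n RT dark; FI 485/535; norm. to artemisinin 0.29 uM and DMSO.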

A short description of assay [18]: qHTS for differential inhibitors of proliferation of Plasmodium falciparum line W2 (AID 1883).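 Further: potency means the concentration at half of the fitted maximal effect; parasites grown with compound for 72 h before lysis and staining.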 To be noted: Potency: Plasmodium falciparum W2 proliferation inhibition.
The nature of assay [19]: qHTS for differential inhibitors of proliferation of Plasmodium falciparum line HB3 (AID 1886).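 Further: potency means the concentration at half of the fitted maximal effect; parasites grown with compound for 72 h before SYBR Green readout.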 To be noted: Potency: Plasmodium falciparum HB3 proliferation inhibition.
Assay [20] deals with Ferritin light chain (Equus caballus) (UniProt P02791). Kind of assay: qHTS Validation Assay for Identification of Novel General Anesthetics (AID 2323). Further: on the % scale 0 is the no-effect control and ±100 the full control effect. The procedure, abridged:
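Competitive displacement of the profluorescent anesthetic 1-AMA (50% saturated, PBS) from 10 uM apoferritin, 10 min, room temperature. Activity is normalized 380/535 nm fluorescence; concentration-response fitted with a four-parameter Hill equation.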

Assay [21] concerns the target ATP-dependent DNA helicase Q1 (Homo sapiens) (UniProt P46063). Kind of assay: qHTS Validation Assay for Inhibitors of RecQ-Like Dna Helicase 1 (RECQ1) (AID 2353).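 Further: plate controls were DMSO vehicle for no effect and enzyme-free control for full effect.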 An outline of the steps: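 RECQ1T1 50 nM; forked duplex (20 bp + 30-nt ss tails) 200 nM, ATP 2 mM final; pH 8.0, 2 mM MgCl2, 2.5 ug/ml poly(dI-dC); 15 min compound preincubation; discontinuous kinetic read over 2 h at RT.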

Assay [22] can be described thus: Validation screen for inhibitors of Lassa infection (AID 463096; calls by dose curve; further: on the % scale 0 is the no-effect control and ±100 the full control effect).
Assay [23] addresses M-phase phosphoprotein 8 (Homo sapiens) (UniProt Q99549). Kind of assay: qHTS Validation Assay for Inhibitors for MPP8 Chromodomain Interactions with Methylated Histone Tails (AID 488949). Further: nearly all actives have a fitted effect of over 55% in size. Further: potency means the concentration at half of the fitted maximal effect. The procedure, abridged: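 AlphaScreen proximity signal from streptavidin donor and Ni-chelate acceptor beads (10 ug/mL each) reported binding of MPP8 to trimethyl-K9 H3(1-18) peptide, both at 50 nM. The complex formed 30 min before a 30 min compound exposure at room temperature, in PBS pH 7.4.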

In assay [24] the target is Transient receptor potential cation channel subfamily V member 1 (Homo sapiens) (UniProt Q8NER1). Kind of assay: HTS Assay for Compounds that Act as Enhancers of the Vanilloid Receptor 1 (AID 488979). Further: 0% is about no effect. An outline of the steps:
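TRPV1 cells loaded with Fluo-8 calcium dye; compound added and Ca2+ signal (ex 480/em 520 nm) followed 3 min, then capsaicin at EC20 added and read 2 more min to detect enhancement.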

The target in assay [25] is Thyrotropin receptor (Homo sapiens) (UniProt P16473). Kind of assay: qHTS Assay for Antagonists of the Thyroid Stimulating Hormone Receptor (AID 488980). Further: 0% is about no effect. An outline of the steps:
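Inhibition of cAMP raised by EC80 TSH (4 nM final) was read by HTRF, with lysate cAMP competing against cAMP-d2 for cryptate antibody after 30 min at room temperature. The cells were transfected HEK293 held in phosphodiesterase inhibitor RO 20-1724 at 70 uM.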

Assay [26] concerns the target Thyrotropin-releasing hormone receptor (Homo sapiens) (UniProt P34981). The assay is described as follows: qHTS for Small Molecule Agonists and Allosteric Enhancers of Human TRH Receptor: Validation Screen for Agonists (AID 493127;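 active means calcium activation more than 3 SD above the typical response in the agonist read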;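 further: intracellular calcium rise by fluo-8 fluorescence before TRH EC20 addition; 0% is about no effect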). To be noted: TRH receptor agonist cell assay; at 2 µM; stronger effect = higher value. The procedure, abridged:
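Kinetic fluorescence assay of agonist-induced calcium release: overnight-plated TRHR cells, room-temperature fluo-8 loading, baseline then compound addition with per-second reads.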

For assay [27], the target named is Galactokinase (Homo sapiens) (UniProt P51570). The assay is described as follows: qHTS Validation Assay for Inhibitors of Human Galactokinase (GALK) (AID 493189). Further: 0% is about no effect. An outline of the steps: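 Inhibition was measured as remaining ATP, detected by luciferase luminescence after a 1 h room-temperature reaction. Final conditions: 5 nM GALK, 100 uM galactose, 35 uM ATP, pH 8.0 HEPES buffer.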

Assay [28] in a line: qHTS for differential inhibitors of proliferation of Plasmodium falciparum line 3D7 (AID 1876).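 Further: parasite growth measured after three days of culture; 0% = vehicle wells and -100% = reference inhibitor wells.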
Assay [29] is described as follows: Validation screen for small molecules that induce DNA re-replication in MCF 10A normal breast cells (AID 463097). Further: 0% is about no effect; nearly all actives have a fitted effect of over 60% in size. The procedure, abridged:
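Read-out is Hoechst total nuclear intensity by fluorescence scanning imager, flagging increased high-DNA-content nuclei. Compounds were incubated with MCF 10A cells for 48 hr (37 C, 5% CO2) before 40 min staining.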

A short description of assay [30]: Quantitative high throughput screen for delayed death inhibitors of the malarial parasite plastid, 96 hour incubation (AID 488745). Further: on the % scale 0 is the no-effect control and ±100 the full control effect; nearly all actives have a fitted effect of over 70% in size. An outline of the steps:
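Two-generation (96 h) exposure of luciferase-reporter P. falciparum in erythrocytes, 2% hematocrit, 0.1% parasitemia final, 37 C, 5% CO2, RPMI 1640 with 0.5% Albumax. Growth inhibition scored by reduced luminescence.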

Assay [31] can be described thus: Quantitative high throughput screen for delayed death inhibitors of the malarial parasite plastid, 48 hour incubation (AID 488752). Further: on the % scale 0 is the no-effect control and ±100 the full control effect; nearly all actives have a fitted effect of over 65% in size. An outline of the steps: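 Cultures: infected erythrocytes at final 2% hematocrit and 0.1% parasitemia in Albumax-supplemented RPMI. Parasites express integrated firefly luciferase. Incubation with compound lasts 48 h before luminescent detection of remaining reporter activity.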

Assay [32] can be described thus: Validation screen for small molecules that induce DNA re-replication in SW480 colon adenocarcinoma cells (AID 504364). Further: 0% is about no effect. The procedure, abridged: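 Hoechst-stained SW480 nuclei, imaged at 405 nm excitation after 48 hr compound exposure, were counted for elevated DNA content as the re-replication signal.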

Records with an inconclusive call do not appear. Calls of active or inactive are those of the source. Unless noted, the call rests on the fitted dose curve; in most records, active means well fitted curve in the direction sought with a large enough effect; inconclusive means small, poorly fitted or top-dose-only effect, or another doubt; inactive means no such curve, though single readings can be large; an effect the other way counts as inactive or inconclusive.

Chain of Rap guanine nucleotide exchange factor 4 (Homo sapiens) (Q8WZA2 whole entry, looked up): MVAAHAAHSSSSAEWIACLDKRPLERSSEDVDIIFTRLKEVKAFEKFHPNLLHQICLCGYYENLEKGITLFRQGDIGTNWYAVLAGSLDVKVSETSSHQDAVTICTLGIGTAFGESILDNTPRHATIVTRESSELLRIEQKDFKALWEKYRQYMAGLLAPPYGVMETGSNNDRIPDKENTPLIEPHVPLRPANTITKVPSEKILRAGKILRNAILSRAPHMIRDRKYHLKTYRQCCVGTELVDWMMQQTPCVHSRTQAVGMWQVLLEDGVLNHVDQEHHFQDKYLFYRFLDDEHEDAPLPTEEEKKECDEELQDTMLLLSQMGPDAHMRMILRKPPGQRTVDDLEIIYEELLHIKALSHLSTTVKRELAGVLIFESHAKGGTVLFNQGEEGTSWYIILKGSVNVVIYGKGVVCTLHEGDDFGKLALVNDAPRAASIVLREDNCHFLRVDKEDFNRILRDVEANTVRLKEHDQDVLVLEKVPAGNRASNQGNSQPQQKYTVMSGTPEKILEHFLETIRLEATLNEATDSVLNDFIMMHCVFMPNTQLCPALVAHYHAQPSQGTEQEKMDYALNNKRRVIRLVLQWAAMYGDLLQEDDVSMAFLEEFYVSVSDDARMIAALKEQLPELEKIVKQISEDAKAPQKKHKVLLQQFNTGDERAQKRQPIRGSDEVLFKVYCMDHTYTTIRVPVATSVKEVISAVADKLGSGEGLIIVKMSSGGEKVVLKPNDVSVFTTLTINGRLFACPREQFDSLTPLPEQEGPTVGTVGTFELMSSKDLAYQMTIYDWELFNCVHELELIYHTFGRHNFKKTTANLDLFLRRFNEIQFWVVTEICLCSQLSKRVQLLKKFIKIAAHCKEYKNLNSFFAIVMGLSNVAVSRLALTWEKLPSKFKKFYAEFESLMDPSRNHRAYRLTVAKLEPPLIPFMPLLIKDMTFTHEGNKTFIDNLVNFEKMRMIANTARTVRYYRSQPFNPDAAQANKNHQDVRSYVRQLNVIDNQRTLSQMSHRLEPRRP
Chain of M-phase phosphoprotein 8 (Homo sapiens) (Q99549 whole entry, looked up): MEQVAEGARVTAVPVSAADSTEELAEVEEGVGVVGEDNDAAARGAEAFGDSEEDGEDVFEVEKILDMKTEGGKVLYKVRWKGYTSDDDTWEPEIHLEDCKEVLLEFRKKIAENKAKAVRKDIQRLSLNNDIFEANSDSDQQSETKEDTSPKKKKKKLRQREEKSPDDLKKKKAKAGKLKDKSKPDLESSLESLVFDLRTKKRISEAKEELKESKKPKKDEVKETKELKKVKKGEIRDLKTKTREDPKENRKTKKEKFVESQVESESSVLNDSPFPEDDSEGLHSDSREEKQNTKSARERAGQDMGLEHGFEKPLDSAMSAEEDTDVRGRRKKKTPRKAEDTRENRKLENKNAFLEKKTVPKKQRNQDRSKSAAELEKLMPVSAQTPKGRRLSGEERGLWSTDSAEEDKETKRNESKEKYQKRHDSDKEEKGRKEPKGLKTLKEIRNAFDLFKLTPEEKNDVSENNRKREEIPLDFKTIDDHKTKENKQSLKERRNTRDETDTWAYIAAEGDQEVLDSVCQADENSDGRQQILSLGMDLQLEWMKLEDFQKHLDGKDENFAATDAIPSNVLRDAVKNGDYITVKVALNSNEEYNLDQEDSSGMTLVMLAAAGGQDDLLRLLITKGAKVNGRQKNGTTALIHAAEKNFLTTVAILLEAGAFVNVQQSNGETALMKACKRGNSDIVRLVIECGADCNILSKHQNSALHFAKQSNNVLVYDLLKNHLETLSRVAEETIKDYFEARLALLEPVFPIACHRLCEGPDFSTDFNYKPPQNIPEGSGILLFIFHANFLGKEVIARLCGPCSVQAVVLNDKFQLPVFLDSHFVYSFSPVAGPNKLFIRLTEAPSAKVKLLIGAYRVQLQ
Chain of Catechol O-methyltransferase (Homo sapiens) (P21964 whole entry, looked up): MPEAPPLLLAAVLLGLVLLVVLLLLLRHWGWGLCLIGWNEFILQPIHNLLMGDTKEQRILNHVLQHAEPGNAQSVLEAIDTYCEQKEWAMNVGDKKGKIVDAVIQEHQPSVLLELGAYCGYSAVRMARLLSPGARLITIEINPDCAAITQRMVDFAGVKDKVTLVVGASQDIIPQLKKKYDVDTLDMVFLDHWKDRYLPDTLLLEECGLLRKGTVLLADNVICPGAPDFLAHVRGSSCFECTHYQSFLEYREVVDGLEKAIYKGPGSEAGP
Chain of DNA repair nuclease/redox regulator APEX1 (Homo sapiens) (P27695 whole entry, looked up): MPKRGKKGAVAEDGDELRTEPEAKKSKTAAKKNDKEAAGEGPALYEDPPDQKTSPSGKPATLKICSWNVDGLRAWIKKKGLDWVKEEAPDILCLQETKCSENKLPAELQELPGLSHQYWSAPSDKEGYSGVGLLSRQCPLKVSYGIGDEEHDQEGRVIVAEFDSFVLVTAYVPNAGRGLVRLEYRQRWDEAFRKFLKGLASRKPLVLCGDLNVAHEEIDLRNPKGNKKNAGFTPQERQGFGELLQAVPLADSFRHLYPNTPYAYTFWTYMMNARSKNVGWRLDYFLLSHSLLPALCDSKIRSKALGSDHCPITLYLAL
Chain of Thyrotropin receptor (Homo sapiens) (P16473 whole entry, looked up): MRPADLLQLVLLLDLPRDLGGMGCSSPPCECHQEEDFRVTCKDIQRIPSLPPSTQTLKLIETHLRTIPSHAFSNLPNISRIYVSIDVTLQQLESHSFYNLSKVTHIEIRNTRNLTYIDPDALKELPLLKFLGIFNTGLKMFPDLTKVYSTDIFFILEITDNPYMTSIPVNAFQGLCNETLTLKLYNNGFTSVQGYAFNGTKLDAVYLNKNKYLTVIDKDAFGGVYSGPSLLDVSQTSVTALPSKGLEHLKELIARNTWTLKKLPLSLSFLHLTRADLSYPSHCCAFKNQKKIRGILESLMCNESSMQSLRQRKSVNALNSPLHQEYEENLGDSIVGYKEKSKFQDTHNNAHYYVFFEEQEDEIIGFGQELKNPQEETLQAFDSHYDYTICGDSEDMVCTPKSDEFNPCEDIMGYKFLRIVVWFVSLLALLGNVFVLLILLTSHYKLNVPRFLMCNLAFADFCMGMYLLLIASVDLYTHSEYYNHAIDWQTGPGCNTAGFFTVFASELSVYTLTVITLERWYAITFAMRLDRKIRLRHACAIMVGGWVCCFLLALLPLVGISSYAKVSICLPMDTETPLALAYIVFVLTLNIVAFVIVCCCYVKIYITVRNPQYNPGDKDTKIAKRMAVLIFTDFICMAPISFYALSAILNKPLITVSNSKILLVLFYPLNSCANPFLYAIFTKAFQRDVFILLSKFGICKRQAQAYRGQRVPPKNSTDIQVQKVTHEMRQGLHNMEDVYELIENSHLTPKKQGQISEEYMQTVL
Chain of Rap guanine nucleotide exchange factor 3 (Homo sapiens) (O95398 whole entry, looked up): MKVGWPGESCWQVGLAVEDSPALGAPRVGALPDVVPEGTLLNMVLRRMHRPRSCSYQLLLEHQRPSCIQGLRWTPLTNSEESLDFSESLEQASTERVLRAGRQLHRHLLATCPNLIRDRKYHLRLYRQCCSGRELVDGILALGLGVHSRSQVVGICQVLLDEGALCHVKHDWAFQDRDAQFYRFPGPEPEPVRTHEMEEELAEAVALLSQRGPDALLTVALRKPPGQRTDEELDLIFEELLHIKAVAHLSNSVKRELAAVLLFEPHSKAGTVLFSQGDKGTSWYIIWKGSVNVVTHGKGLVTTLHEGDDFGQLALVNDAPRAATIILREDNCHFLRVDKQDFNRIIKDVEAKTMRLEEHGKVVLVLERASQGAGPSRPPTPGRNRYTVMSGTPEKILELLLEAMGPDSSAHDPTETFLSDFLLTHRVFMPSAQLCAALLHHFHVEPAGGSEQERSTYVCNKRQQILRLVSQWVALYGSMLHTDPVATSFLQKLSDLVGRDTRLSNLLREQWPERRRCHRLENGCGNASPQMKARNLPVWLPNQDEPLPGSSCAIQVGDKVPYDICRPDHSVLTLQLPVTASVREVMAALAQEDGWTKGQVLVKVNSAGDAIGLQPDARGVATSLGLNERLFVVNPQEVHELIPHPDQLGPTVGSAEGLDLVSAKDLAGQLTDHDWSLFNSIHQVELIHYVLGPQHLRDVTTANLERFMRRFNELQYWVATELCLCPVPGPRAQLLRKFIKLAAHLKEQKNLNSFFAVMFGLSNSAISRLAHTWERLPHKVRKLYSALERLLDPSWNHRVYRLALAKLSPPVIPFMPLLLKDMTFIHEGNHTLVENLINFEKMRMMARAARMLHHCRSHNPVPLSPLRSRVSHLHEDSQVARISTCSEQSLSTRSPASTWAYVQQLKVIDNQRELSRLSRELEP
Chain of Ferritin light chain (Equus caballus) (P02791 2-175 limits assumed): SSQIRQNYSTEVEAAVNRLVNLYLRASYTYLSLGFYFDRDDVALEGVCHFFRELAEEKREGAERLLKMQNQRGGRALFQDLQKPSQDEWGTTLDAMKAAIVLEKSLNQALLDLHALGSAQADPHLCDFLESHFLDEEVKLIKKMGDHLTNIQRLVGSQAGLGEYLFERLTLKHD

Regarding `CNC1CCc2ccccc21` (centres undefined), the activity in assay [1] was -8.85%; in [3], -95.4%; in assay [4], -50.7%. The activity change, negative = inhibition in [2] stood at 9.32% [at 114 µM].
Take `CC[C@H]1CN2CCc3cc(OC)c(OC)cc3[C@@H]2C[C@@H]1C[C@H]1NCCc2cc(O)c(OC)cc21`: the Potency entry in assay [5] and in assay [6] was “inactive” throughout.
As for `Nc1ncnc2c1ccn2[C@@H]1O[C@H](CO)[C@@H](O)[C@H]1O`, in assay [5], the Potency was 1.12 µM (active).
`O=c1ccc2ccc3occc3c2o1`: the Potency entry in [5] is “inactive”.
Consider `O=c1[nH]c(=S)n(-c2ccccc2F)c(O)c1C=Nc1ccc(N2CCOCC2)cc1`, for which the activation in assay [7] is 4.59% [at 17.1 µM, percent relative to cAMP agonist control] (inactive); in [10] it was 32% [at 30.8 µM] (inactive). In addition, the activity change, negative = inhibition in assay [8] is -15.3% [at 12.7 µM] (inactive); in assay [9] it was -4.47% [at 30.8 µM] (inactive).
As to `CC(=O)c1cccc(NC(=O)NC[C@H]2C[C@@H]3CCN2C[C@@H]3c2cc(-c3ccc(F)cc3)nc(C)n2)c1`, the activity is 2.65% in assay [1], -9.36% in assay [3] and 3.37% in [4]. For the same compound, the activity change, negative = inhibition in [2] was 5.17% [at 57.3 µM].
Take `O=C(Nc1ccccc1F)N[C@@H]1N=C(c2ccccc2)c2ccccc2NC1=O`: the Potency result in assay [5] was “inactive”.
On to `Oc1cc2c(cc1O)[C@H]1c3ccccc3CNC1CC2` (some centres undefined), for which the Potency result in assay [11], in [13], in [20] and in [22] was “inactive” in each case. For the same compound, the outcome in assay [12], in assay [21], in assay [24], in [25] and in [27] was “inactive” throughout. Also, the Potency in assay [14] is 10 µM (active); in [15] it was 12.6 µM (active); in assay [16], 11.2 µM (active); in [17] it was 8.91 µM (active); in [18], 10 µM (active); in assay [19] it was 11.2 µM (active). Besides, the Potency in assay [23] was 25.1 µM (active). In addition, the activation in assay [26] was 0.812% (inactive).
Take `Cc1ccccc1OCC(=O)N1CCN(CCc2ccccn2)CC1`: the Potency entry in assay [7] and in assay [10] was “inactive” in each case. For the same compound, the activity change, negative = inhibition in assay [8] was 1.52% [at 12.7 µM] (inactive). In addition, in assay [9], the outcome is “inactive”.
For the compound `C[C@]12CC[C@@H](O)CC1CCC1C2CC[C@]2(C)C(=O)CC[C@@H]12` (some centres undefined), the Potency entry in assay [11], in [13], in [28], in assay [17], in assay [22] and in assay [29] was “inactive” each time. For the same compound, the Potency entry in assay [30], in assay [31] and in assay [23] was “inactive” each time. For the same compound, the outcome in assay [12], in assay [21], in [24], in assay [25], in assay [27] and in [32] was “inactive” in each case. Besides, the Potency in [18] was 10 µM (active).
